Screens: PubChem, National Center for Advancing Translational Sciences (NCATS)
mIDH1 inhibitor: qHTS for Inhibitors of mutant isocitrate dehydrogenase 1 (IDH1): qHTS; actives 0.093% (n = 390,000); Potency, µM (highest dose often 76.6 µM), for inactives: at the top dose activity change, negative = inhibition, hits mostly inhibitors; IDH1-R132H enzyme, NADPH consumption, diaphorase/resazurin fluorescence; Isocitrate dehydrogenase [NADP] cytoplasmic (Homo sapiens), O75874; also: potency is read from the fitted curve at half-maximal effect; nearly all actives have a fitted effect of over 65% in size
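IDH1-R132H (0.5 ug/mL dispensed) in pH 7.5 Tris buffer was preincubated 30 min with compound, then given a substrate mix of 0.016 mM NADPH and 2 mM alpha-KG for 80 min at room temperature; remaining NADPH was read by diaphorase/resazurin fluorescence.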
TrxR1 substrate: qHTS Assay for Substrates of Mammalian Selenoprotein Thioredoxin Reductase 1 (TrxR1): qHTS | Thioredoxin reductase 1, cytoplasmic (Rattus norvegicus), O89049 | purified TrxR1 substrate turnover, NADPH consumption readout | Potency, µM (top dose mostly 114 µM), for the others: top-dose activity change, negative = substrate turnover | actives 0.01% (n = 390,000); also: potency is read from the fitted curve at half-maximal effect; nearly all actives have a fitted effect of over 50% in size
Target sequence (O89049 whole entry, looked up): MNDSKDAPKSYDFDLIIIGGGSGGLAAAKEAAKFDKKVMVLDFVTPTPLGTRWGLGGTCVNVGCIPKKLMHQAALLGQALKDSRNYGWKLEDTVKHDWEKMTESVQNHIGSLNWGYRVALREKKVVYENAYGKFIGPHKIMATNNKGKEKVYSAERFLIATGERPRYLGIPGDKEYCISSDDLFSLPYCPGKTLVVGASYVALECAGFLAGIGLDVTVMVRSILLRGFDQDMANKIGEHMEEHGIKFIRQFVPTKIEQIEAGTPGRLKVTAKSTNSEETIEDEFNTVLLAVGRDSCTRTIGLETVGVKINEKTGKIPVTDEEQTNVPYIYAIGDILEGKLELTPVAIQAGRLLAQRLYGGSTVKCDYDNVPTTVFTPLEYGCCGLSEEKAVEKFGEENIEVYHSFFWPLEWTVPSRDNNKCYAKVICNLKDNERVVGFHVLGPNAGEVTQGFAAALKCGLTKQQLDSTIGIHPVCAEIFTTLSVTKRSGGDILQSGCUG
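Rat TrxR1, dispensed at 90 nM, was prereduced with 400 uM NADPH (final) for 5 min at ~22 deg C, then incubated with compound 15 min before 400 uM selenite. A first-read NADPH fluorescence drop versus no-compound background flagged substrates.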
Eya2 phos inh: qHTS Assay for Inhibitors of the Phosphatase Activity of Eya2; actives 0.006% (n = 330,000); Potency, µM (series often up to 76.9 µM), inactives show top-dose activity, negative = inhibition, usual class: inhibitors; recombinant Eya2, OMFP fluorescence dephosphorylation (OMFP is methylfluorescein phosphate); Protein phosphatase EYA2 (Homo sapiens), O00167; also: potency is read from the fitted curve at half-maximal effect
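Eya2 protein (added as 0.2 uM solution) was preincubated with compound for 10 min at ambient temperature in 50 mM HEPES pH 7.5, 50 mM NaCl, 5 uM MgCl2, 0.05% BSA, 1 mM DTT. OMFP (added at 50 uM) then reacted 10 min; fluorescence read at 485/525 nm.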
rTrxR1 inhibitor: qHTS Assay for Inhibitors of Mammalian Selenoprotein Thioredoxin Reductase 1 (TrxR1): qHTS; recombinant rTrxR1, NADPH fluorescence consumption, selenite substrate; Potency, µM (series often up to 114 µM), for inactives: at the top dose activity change, negative = inhibition, usual class: inhibitors; actives 1% (n = 390,000); AID 588453, 2011; also: potency is read from the fitted curve at half-maximal effect; nearly all actives have a fitted effect of over 65% in size
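Rat TrxR1 (90 nM in the dispensed reagent) was pre-reduced with 400 uM NADPH for 5 min at room temperature, then incubated with compound for 15 min. After 400 uM selenite was added, NADPH fluorescence (Ex 340/Em 450 nm) was followed for 8 min.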
Coupling enz: qHTS Assay for Inhibitors of Fructose-1,6-bisphosphate Aldolase from Giardia Lamblia: Coupling assay counterscreen; coupling enzyme system counterscreen, AmpLite Red fluorescence; activity change, negative = inhibition, % at 58.2 µM, hits read low; actives 0.67% (n = 290,000); in the data active = activity change below about -30%
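Compounds tested against the coupling enzymes alone at 57.5 uM final; readout was AmpLite Red fluorescence (525/598 nm) after 20 min at RT.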
An asterisk follows results filed as active; ? = inconclusive; nt = no result shown; [ ] = remark or other dose. Most compounds without a hit are left out; they make up all but 1.5% or so of the library. Unless noted, calls follow the shape of the dose curve; as a rule, active = well fitted curve in the direction sought with a large enough effect; inconclusive = small, poorly fitted or top-dose-only effect, or another doubt; inactive = no such curve, though single readings can be large; an effect the other way counts as inactive or inconclusive. % is scaled to controls: 0 for no effect and ±100 for the full control effect.

SMILES	mIDH1 inhibitor	TrxR1 substrate	Eya2 phos inh	rTrxR1 inhibitor	Coupling enz
O=C(c1ccncc1)N1CCN(c2cccc(C(F)(F)F)c2)CC1	6%	-6%	2%	-4%	4
O=C1C(NS(=O)(=O)c2ccc(Cl)cc2)=C(N2CCCCC2)C(=O)c2ccccc21	6%	-9%	3%	?	-34*
COC(=O)/C(=C/c1c[nH]c2ccccc12)[N+](=O)[O-]	-1%	6%	2%	13µM*	-18
NC(=O)CSc1nnc(-c2ccco2)n1-c1ccccc1	-9%	1%	7%	6%	2
CCOC(=O)c1cc2sc(C)cc2n1CCCN1C(=O)c2ccccc2C1=O	10%	-3%	6%	4%	-4
CC(=O)N(C)c1ccc(NC(=S)Nc2cccc3ccccc23)cc1	5%	38%	-2%	-20%	-36*
COc1ccc(/C=C2\SC(N)=NC2=O)cc1	-4%	0%[57.1 µM]	1%	-6%[57.1 µM]	4
COc1cccc(CN2CCNC(=O)C2CC(=O)O)c1OC (centres undefined)	-10%	-1%	-7%	?	2
C[n+]1ccc(C(c2c[nH]c3ccccc23)c2cc[n+](C)c3ccccc23)c2ccccc21	nt	0%	nt	-32%	nt
CCOc1cc(N2CCOCC2)c(OCC)cc1NC(=O)c1cc(C)cc(C)c1	1%	0%[57.1 µM]	-8%	1%[57.1 µM]	-1
O=C(Nc1ccccc1F)c1cnn2c1NC(=C1CC1)C=C2C(F)F	nt	1%	nt	11%	nt
Cn1c(=O)[nH]c(=O)c2c1nc(Br)n2C/C=N/NC(=O)c1ccccc1	8%	1%[57.1 µM]	2%	16%[57.1 µM]	1
Cn1c(=O)cc(OCCCC(=O)NCc2ccco2)c2ccccc21	6%	2%	5%	?	3
CC(=O)N1CCc2c(sc(NC(=O)c3ccc([N+](=O)[O-])o3)c2C#N)C1	-4%	-21%	2%	?	-11
COCCn1c(SCC(=O)c2ccc3c(c2)OCCO3)nnc1-c1ccoc1C	11%	-5%	10%	45µM*	0
CC(=O)c1ccc(-c2c(C3C4C=CCCC4(C)C(=O)N3Cc3ccccc3)ccc3ccccc23)cc1 (centres undefined)	nt	-2%	nt	18%[57.1 µM]	0
COc1ccc(C2(CNC(=O)/C=C/c3ccco3)CCCC2)cc1OC	10%	5%	9%	3.5µM*	-4
O=c1c2ccccc2nc2n1CCCCC2	9%	2%[57.1 µM]	14%	5%[57.1 µM]	0
O=C(COc1ccccc1C(=O)Nc1ccccc1)Nc1cccc(Br)c1	nt	2%	nt	20%	nt
N#CC1=C(N)C(C#N)(C#N)C2(C(=O)Nc3ccccc32)C2CCCC=C12 (centres undefined)	5%	-7%	-4%	56µM*	-20
COc1ccc(C(C#N)N2CCC(c3ccccc3)=N2)cc1OC (centres undefined)	5%	3%[57.1 µM]	-5%	3.2µM*	0
Cc1nnc(NC(=O)CSc2ccc(-c3ccco3)nn2)s1	2%	10%	-11%	18µM*	-2
Oc1ccc(NCc2cccc(OCc3ccc(F)cc3)c2)cc1	7%	-4%	-11%	12%	-45*
O=c1c(C(c2ccc(F)cc2)c2c(O)nc3n(c2=O)CCS3)c(O)nc2n1CCS2	3%	6%[57.1 µM]	0%	13µM*	6
O=C(N/N=C/c1ccccn1)c1ccc(Cl)cc1	-4%	1%	-7%	4%	-2
SMILES	mIDH1 inhibitor	TrxR1 substrate	Eya2 phos inh	rTrxR1 inhibitor	Coupling enz
COc1ccc(C2=C(Nc3ccc(C)cc3)c3ccccc3C2=O)cc1	1%	2%	-1%	6%	-4
Cc1ccc(/C=C/S(=O)(=O)NCC(=O)OCC(=O)Nc2ccc(C(N)=O)cc2)cc1	-2%	8%	-17%	25%	nt
O=C1c2c(O)cc(O)cc2OC(c2ccc(O)c(O)c2)C1O (centres undefined)	nt	4%[57.1 µM]	5%	?	1
CCOC(=O)C(NC(=O)Nc1ccc(O)cc1)(c1ccccc1)C(F)(F)F (centres undefined)	6%	-6%	-2%	-13%	-39*
CCC12CN3CC(CC)(CN(C1)C3c1c(O)ccc3ccccc13)C2=O (centres undefined)	3%	0%	8%	9%	-36*
CC(C)N1CCc2c(sc(NC(=S)NC(=O)c3ccccc3)c2C#N)C1	9%	-4%	0%	?	-39*
COC(=O)c1cc(NC(=O)c2c(-c3ccccc3)noc2C)ccc1N1CCOCC1	4%	-3%	-1%	-2%	nt
O=C(/C=C/c1ccco1)NCC(=O)N/N=C/c1ccccc1[N+](=O)[O-]	-4%	-4%	15%	45µM*	1
CC(=O)Nc1ccc(N(C(=O)Cc2c[nH]c3ccccc23)C(C(=O)NC2CCCCC2)c2ccco2)cc1 (centres undefined)	-1%	-4%	-1%	2%	4
CCOc1cc(N2CCOCC2)c(OCC)cc1NC(=O)c1ccc(C)cc1	8%	7%[57.1 µM]	-10%	24%[57.1 µM]	-31*
CCOC(=O)c1cc(=O)n2nc(-c3ccccc3F)nc2s1	-6%	1%[57.1 µM]	1%	11µM*	1
COCC(C)OC(=O)/C(C#N)=C\c1coc2ccc(C)cc2c1=O (centres undefined)	5%	7%	13%	28µM*	-1
CCN(CC)c1ccc(/C=N/Nc2ccccc2)c(O)c1	11%	-7%	15%	8.9µM*	-14
Nc1c(N=Nc2ccc(-c3ccc(N=Nc4cc(S(=O)(=O)O)c5ccccc5c4N)cc3)cc2)cc(S(=O)(=O)O)c2ccccc12	nt	nt	nt	nt	-12
